Bioassay records deposited in PubChem by National Center for Advancing Translational Sciences (NCATS).
PNC assembly inh: inhibitors of perinucleolar compartment assembly; AID 2417; PC3M PTB-GFP, PNC prevalence imaging, 16 h; active compounds read low; activity change (PNC), negative = inhibition, % at 10 µM; actives 3.1% (n = 140,000);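 active = readout at or below -70, meaning at least 70% loss of cells showing the perinucleolar compartment, a nuclear body marking cancer cells; inconclusive = readout between -30 and a set limit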;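 note: plate controls were DMSO wells for no effect and camptothecin positive control wells for full effect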
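Read-out is percentage of cells bearing a perinucleolar compartment, from automated 20x imaging of fixed, Hoechst-stained PC3M PTB-GFP cells. Cells were seeded 4 h, then exposed 16 h to compound (23 nl of library stock) in duplicate plates.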
ALDH1A1 inh: inhibitors of human aldehyde dehydrogenase 1A1. P00352. actives 7.3% (n = 220,000). Potency, µM (doses to about 75.3 µM), for inactives: top-dose activity, negative = inhibition, most hits filed as inhibitors. Purified ALDH1A1, NADH fluorescence, propionaldehyde substrate;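 note: potency is the fitted concentration of half-maximal effect; plate controls were no enzyme wells and a reference inhibitor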
Target sequence (P00352 whole entry, looked up): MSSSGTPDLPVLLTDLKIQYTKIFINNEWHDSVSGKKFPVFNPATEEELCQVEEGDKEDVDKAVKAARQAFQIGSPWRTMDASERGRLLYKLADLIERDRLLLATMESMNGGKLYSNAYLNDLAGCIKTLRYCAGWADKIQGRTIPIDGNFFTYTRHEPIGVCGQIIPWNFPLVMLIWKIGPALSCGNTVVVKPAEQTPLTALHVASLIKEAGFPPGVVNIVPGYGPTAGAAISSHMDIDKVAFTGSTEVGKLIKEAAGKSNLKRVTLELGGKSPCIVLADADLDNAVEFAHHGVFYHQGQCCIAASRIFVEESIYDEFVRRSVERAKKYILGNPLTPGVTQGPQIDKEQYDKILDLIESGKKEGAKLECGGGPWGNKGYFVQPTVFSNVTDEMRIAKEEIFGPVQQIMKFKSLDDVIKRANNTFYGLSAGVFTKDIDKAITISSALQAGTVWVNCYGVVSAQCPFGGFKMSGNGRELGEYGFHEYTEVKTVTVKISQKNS
IMPase Li inh: membrane-permeable IMPase blocker, potentiated with lithium; CHO-M1 cells, IP1 TR-FRET (IP-One), carbachol + lithium; Potency, µM (titrated, usually from 59.4 µM), without a hit: at the top dose activity, negative = IMPase inhibition, most hits filed as inhibitors; actives 0.35% (n = 210,000); active = well fitted curve in the direction sought with a large enough effect; inconclusive = small, poorly fitted or top-dose-only effect, or another doubt; inactive = no such curve, though single readings can be large; an effect the other way counts as inactive or inconclusive;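 note: IP1 builds up when IMPase is blocked and the TR-FRET signal falls; potency is the fitted concentration of half-maximal effect; plate controls were basal vehicle for no effect and high inhibitor control for full effect; nearly all actives have a fitted effect of over 50% in size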
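CHO cells stably expressing M1 receptor (2000/well, cultured 16–30 h) treated 30 min at 37C with compound plus low lithium. Cytosolic IP1 by TR-FRET (665/620 ratio and 620 channel) after 10 min lysis; AC50 by Hill fit.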
12-hLO inh: blocks human 12-lipoxygenase activity | P18054 | purified 12-hLO, xylenol orange hydroperoxide absorbance | Potency, µM (doses to about 57.1 µM), for the others: at the top dose activity change, negative = inhibition, hits mostly inhibitors | actives 0.12% (n = 150,000); active = well fitted curve in the direction sought with a large enough effect; inconclusive = small, poorly fitted or top-dose-only effect, or another doubt; inactive = no such curve, though single readings can be large; an effect the other way counts as inactive or inconclusive; note: potency is the fitted concentration of half-maximal effect; nearly all actives have a fitted effect of over 55% in size
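Lipoxygenase turnover measured by absorbance at 573 and 405 nm after Fe-XO development. Human 12hLO 150 nM, arachidonate 40 uM, pH 7.0 Hepes buffer with detergent; 15 min compound preincubation, 30 min reaction.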
HPGD inh: HPGD (human) dehydrogenase inhibition; P15428; purified HPGD, NADH fluorescence kinetic, PGE2 substrate; Potency, µM, inactives show at the top dose activity change, negative = inhibition, most hits filed as inhibitors; actives 4.3% (n = 150,000); AID 894; note: potency is the fitted concentration of half-maximal effect
Target sequence (P15428 whole entry, looked up): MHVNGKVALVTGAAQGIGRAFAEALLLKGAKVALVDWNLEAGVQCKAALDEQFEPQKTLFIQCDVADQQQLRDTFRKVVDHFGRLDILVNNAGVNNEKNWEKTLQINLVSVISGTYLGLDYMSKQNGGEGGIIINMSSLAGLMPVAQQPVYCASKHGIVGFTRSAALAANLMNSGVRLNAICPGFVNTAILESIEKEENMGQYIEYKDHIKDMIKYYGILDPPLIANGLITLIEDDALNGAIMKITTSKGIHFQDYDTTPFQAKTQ
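20 nM HPGD preincubated 15 min at room temperature with compound in 50 mM Tris-HCl pH 8, 0.01% Tween 20. Started with 1 mM NAD+ and 30 uM prostaglandin E2; NADH fluorescence (360/450 nm) read 5 times over 30-s intervals, last minus first.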
IMPase cell inh: cell-permeable inhibitors of inositol monophosphatase (IMPase); inhibition (IP1 accumulation), % at 46.1 µM; P97697; 120,000 tested, under 10 active; CHO-M1 cells, IP1 accumulation, HTRF TR-FRET ratio; active = well fitted curve in the direction sought with a large enough effect in the signal ratio, not every such curve was filed as active; inconclusive = small, poorly fitted or top-dose-only effect, or a change in a side signal; inactive = no such curve, though single readings can be large or run the other way; the % refers to the signal ratio;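 note: cells stimulated with carbachol in lithium chloride buffer; plate controls were DMSO basal wells for no effect and reference inhibitor wells for full effect; higher means more IMPase inhibition seen as more IP1 and lower FRET ratio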
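In this qHTS, compounds (final up to 46 uM) act on CHO-M1 cells that are then activated through the M1 receptor with carbachol, in pH 7.4 buffer containing 50 mM LiCl, for 30 min. IP1 accumulation is quantified by the IP-One immunoassay.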
* hit, by the source's call; [ ] = another dose, or the depositor's remark. Only some compounds are listed: those with a hit (about 11% of all), similar ones and a draw of the others. Unless noted, calls come from the whole dose curve; as a rule, active = well fitted inhibition curve with a large enough effect (not every such curve was filed as active); inconclusive = small, poorly fitted or top-dose-only effect, or another doubt; inactive = no such curve, though single readings can be large or run the other way. Unless noted, % is set by controls: 0 for no effect and ±100 for the full control effect.

What do the screens show for `Cc1ccccc1NC(=O)C1CCN(c2cnccn2)CC1`?
PNC assembly inh: 14; ALDH1A1 inh: -5%; IMPase Li inh: -3%; 12-hLO inh: 2%; HPGD inh: -20%; IMPase cell inh: -1

Results for COc1ccc(COC(=O)N/N=C2/C[C@@H](O)[C@@H](O)[C@@H]3[C@@H]4C(=O)N(C[C@@H]5CCCO5)C(=O)[C@H]4CC[C@@H]23)cc1 ?
ALDH1A1 inh: -9%[13.5 µM]

How did CC#CCN1c2ccccc2[C@]23C[C@@H](C(=O)OC)N(C(=O)c4cccs4)C2=NC(C(=O)OC)=C(C(=O)OC)[C@H]13 do in these assays?
ALDH1A1 inh: 7%[13.5 µM]; IMPase Li inh: -6%; 12-hLO inh: 3%[11.4 µM]; HPGD inh: -1%

Results for COc1ccc(CCNC(=O)CSc2n[nH]c(C)c2[N+](=O)[O-])cc1OC ?
ALDH1A1 inh: 28µM*; IMPase Li inh: -4%

What do the screens show for `Cc1ccc(N(CC(O)COCc2ccco2)S(=O)(=O)c2ccc(C)cc2)cc1` (stereo unspecified)?
PNC assembly inh: -20; ALDH1A1 inh: 3.2µM*; IMPase Li inh: 34%[38.3 µM]; 12-hLO inh: inconclusive; HPGD inh: -20%; IMPase cell inh: -2

Results for Cc1ccc(-n2c(C)cc(/C=N/NC(=O)c3ccncc3)c2C)cc1 ?
PNC assembly inh: 45; ALDH1A1 inh: inconclusive; IMPase Li inh: 8%; 12-hLO inh: -1%; HPGD inh: -6%; IMPase cell inh: 2

How did CCOC(=O)c1c(NC(=O)c2ccncc2)sc(C)c1C do in these assays?
ALDH1A1 inh: 13µM*; IMPase Li inh: 20%

Results for Cc1ccc(CNC(=O)CSc2c3c(nc4cc(Cl)ccc24)CCCC3)o1 ?
PNC assembly inh: inconclusive; ALDH1A1 inh: 20µM*; IMPase Li inh: 22%[38.3 µM]; 12-hLO inh: -9%; HPGD inh: inconclusive; IMPase cell inh: -19

What do the screens show for `O=C(CNC(=O)c1ccccc1)OC(C(=O)c1ccccc1)c1ccccc1` (stereo unspecified)?
PNC assembly inh: inconclusive; ALDH1A1 inh: -9%; IMPase Li inh: -2%; 12-hLO inh: -2%; HPGD inh: -10%; IMPase cell inh: -2

What do the screens show for `Cc1cc(NC(=O)CSc2nnnn2-c2ccccc2)no1`?
ALDH1A1 inh: 16µM*; IMPase Li inh: 13%

What do the screens show for `CCOC(=O)C1CCN(C2CC(=O)N(c3cccc(Cl)c3)C2=O)CC1` (stereo unspecified)?
PNC assembly inh: 32; ALDH1A1 inh: 20µM*; IMPase Li inh: 15%[38.3 µM]; 12-hLO inh: -4%; HPGD inh: -6%; IMPase cell inh: 13

What do the screens show for `CN(C)S(=O)(=O)c1ccc(S(=O)(=O)Nc2ccc3c(c2)oc2ccccc23)cc1`?
PNC assembly inh: inconclusive; ALDH1A1 inh: 13µM*; IMPase Li inh: 17%[38.3 µM]; 12-hLO inh: -2%; HPGD inh: -12%; IMPase cell inh: -10

How did CCNC(=S)N1CCN(Cc2ccccc2)CC1 do in these assays?
ALDH1A1 inh: 16µM*; IMPase Li inh: 0%

How did Cc1ccc(N2C(=O)C3C4C=CC(CNC(=S)Nc5cccc(Cl)c5)(O4)C3C2=O)cc1 (stereo unspecified) do in these assays?
PNC assembly inh: -12; ALDH1A1 inh: 1.6µM*; IMPase Li inh: 3%; 12-hLO inh: -24%; HPGD inh: -28%

Results for Cc1ccccc1-n1c(-c2ccoc2C)n[nH]c1=S ?
PNC assembly inh: 17; ALDH1A1 inh: -10%; IMPase Li inh: -1%; 12-hLO inh: -3%; HPGD inh: -13%

What do the screens show for `CCCn1c(-c2ccc(F)cc2)nc2c(NCCCN(CCO)CCO)nc(C)nc21`?
ALDH1A1 inh: inconclusive; IMPase Li inh: -1%; 12-hLO inh: -1%; HPGD inh: inconclusive

What do the screens show for `Cc1cccc(NC(=O)c2ccc(-c3ccccc3[N+](=O)[O-])o2)c1`?
ALDH1A1 inh: 2.2µM*; IMPase Li inh: 15%

What do the screens show for `CCn1nc(C)c(NS(=O)(=O)c2ccc(C)cc2)c1C`?
PNC assembly inh: -100*; ALDH1A1 inh: -1%; IMPase Li inh: 1%; 12-hLO inh: -1%; HPGD inh: -22%; IMPase cell inh: 5

How did COc1ccc(C(C)=O)cc1COc1ccc(F)cc1 do in these assays?
ALDH1A1 inh: inconclusive; IMPase Li inh: 9%

How did O=C(CN1CCOCC1)N1CCCc2ccccc21 do in these assays?
ALDH1A1 inh: 7.9µM*; IMPase Li inh: 10%

Results for Cn1c(SCC(=O)N2c3ccccc3Sc3ccc(Cl)cc32)nnc1-c1ccco1 ?
PNC assembly inh: 0; ALDH1A1 inh: inconclusive; IMPase Li inh: 16%; 12-hLO inh: 9%; HPGD inh: -13%; IMPase cell inh: 5

How did CCc1cccc2c(C(=O)C(F)(F)F)cn(CC(=O)NCC3CCCO3)c12 (stereo unspecified) do in these assays?
ALDH1A1 inh: 5%; IMPase Li inh: 5%

What do the screens show for `COCC(C)NC(C(=O)Nc1cccc(C(C)=O)c1)c1ccccc1` (stereo unspecified)?
ALDH1A1 inh: 14µM*; IMPase Li inh: 13%

Results for NC(=O)c1c(NC(=O)CCCn2cnc([N+](=O)[O-])n2)sc2c1CCCC2 ?
ALDH1A1 inh: 1.6µM*; IMPase Li inh: 5%

Results for COC(=O)CCC(=O)OC1(C)C(=O)C=C2C=C(C3CC3)N(c3ccc(OC)cc3)C=C2C1=O (stereo unspecified) ?
ALDH1A1 inh: -3%[13.5 µM]; IMPase Li inh: 4%; 12-hLO inh: -1%[11.4 µM]; HPGD inh: -6%

How did CC(C)=CCCC1(C)C=Cc2c(c(C)cc3c2[nH]c2ccccc23)O1 (stereo unspecified) do in these assays?
ALDH1A1 inh: 10%; IMPase Li inh: 1%; HPGD inh: -8%

How did Cc1cccc2c1N(CCOc1ccc(C(C)(C)C)cc1)C(=O)C2=O do in these assays?
PNC assembly inh: -17; ALDH1A1 inh: 0.5µM*; IMPase Li inh: 11%; 12-hLO inh: -2%; HPGD inh: -20%; IMPase cell inh: -14

What do the screens show for `O=C(CSc1nnc(-c2cccc(Cl)c2)o1)N1CCc2ccccc21`?
IMPase cell inh: 0

What do the screens show for `Cc1cc(SCC(=O)c2ccccc2)n2nc(C)nc2n1`?
PNC assembly inh: -11; ALDH1A1 inh: 20µM*; IMPase Li inh: -1%; 12-hLO inh: -1%; HPGD inh: -18%; IMPase cell inh: -13

How did COC(=O)c1ccc(NC(=O)CN2CCN(c3ccc(Cl)cc3)CC2)cc1 do in these assays?
PNC assembly inh: 6; ALDH1A1 inh: 22µM*; IMPase Li inh: 26%; 12-hLO inh: -3%; HPGD inh: -28%; IMPase cell inh: -3

How did COc1cc(/C=C/c2ccccc2)oc(=O)c1 do in these assays?
ALDH1A1 inh: inconclusive; IMPase Li inh: 18%; 12-hLO inh: -8%; HPGD inh: inconclusive
